# Results reported in PubChem BioAssay (NCI).
# This is part of a sample that, as a whole, favours compounds with a hit. Of some 83,000 tested, about 20% had one in any assay.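 Percent growth is the endpoint: 0 to 100 indicates growth inhibition (40 means 60% inhibition), 0 means no net growth, and negative values indicate cell death.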 Unmarked numbers belong to inactive results. The source made the active and inactive calls. Rule for the calls: active = growth percent below 10; inactive = the rest.
# How the values were obtained:
# Test in all cases: NCI-60 one-dose screen, 48 h (100 = growth as untreated, 0 = no growth, -100 = all killed)
# Details in all cases: 10 µM unless noted
# SR leukemia = tested on: SR leukemia
# RPMI-8226 leukemia = tested on: RPMI-8226 leukemia
# OVCAR-8 ovarian = tested on: OVCAR-8 ovarian
# OVCAR-5 ovarian = tested on: OVCAR-5 ovarian
# OVCAR-4 ovarian = tested on: OVCAR-4 ovarian
# SK-OV-3 ovarian = tested on: SK-OV-3 ovarian
# IGROV1 ovarian = tested on: IGROV1 ovarian
# OVCAR-3 ovarian = tested on: OVCAR-3 ovarian
# NCI/ADR-RES ovarian = tested on: NCI/ADR-RES ovarian
# T-47D breast = tested on: T-47D breast
# BT-549 breast = tested on: BT-549 breast
# MDA-MB-435 melanoma = tested on: MDA-MB-435 melanoma
# SW-620 colon = tested on: SW-620 colon
# MCF7 breast = tested on: MCF7 breast
# HCT-116 colon = tested on: HCT-116 colon
# HCC-2998 colon = tested on: HCC-2998 colon
# KM12 colon = tested on: KM12 colon
# HS 578T breast = tested on: HS 578T breast
SMILES,growth (SR leukemia),growth (RPMI-8226 leukemia),growth (OVCAR-8 ovarian),growth (OVCAR-5 ovarian),growth (OVCAR-4 ovarian),growth (SK-OV-3 ovarian) [%],growth (IGROV1 ovarian),growth (OVCAR-3 ovarian),growth (NCI/ADR-RES ovarian),growth (T-47D breast),growth (BT-549 breast),growth (MDA-MB-435 melanoma),growth (SW-620 colon),growth (MCF7 breast),growth (HCT-116 colon),growth (HCC-2998 colon),growth (KM12 colon),growth (HS 578T breast)
COc1cc(C(=O)/C=C/c2c(C)n([O-])c3ccc(C(F)(F)F)cc3[n+]2=O)cc(OC)c1OC,24.4%,59.6%,8.63% (active),122%,89.5%,87.3,111%,-18.9% (active),75.7%,18.3%,80.6%,94.1%,26%,45.4%,21.1%,105%,91.4%,
COc1ccc(/C=C2\Oc3cc(OCCCN4CCCC4)ccc3C2=O)cc1,-28.4% (active),86.9%,95.9%,92.9%,90.1%,106,88.4%,94.3%,96.2%,94%,95.5%,97.6%,77.1%,69.8%,55.7%,91.3%,82.7%,
CCCCCCCCCCCCCCCCCCNC(=O)[C@H]1CSC(c2cccs2)N1 (stereo partly drawn),-41.2% (active),-51.1% (active),-23% (active),-54.1% (active),42.2%,39.7,2.04% (active),-17.3% (active),-45.3% (active),-65.7% (active),-77.4% (active),-90.3% (active),-65.5% (active),-70.6% (active),-89.6% (active),-82.4% (active),-70.9% (active),
CCC(=O)Oc1ccc(/C(=C(/C)Cc2cccc(OC)c2)c2ccc(OCCN(C)C)cc2)cc1,-0.896% (active),70.7%,102%,99.1%,87.3%,114,95.4%,92%,100%,86.7%,95.7%,9.82% (active),74.2%,45.1%,71.8%,95.1%,86.3%,
CCC1=CCC[C@@]2(C)CCC[C@@]3(C)CCCC(C)(C)[C@]1([O-])[O+]32,112%,97.9%,104%,104%,85.1%,107,105%,111%,106%,,101%,,101%,98.8%,102%,104%,110%,92.8%
CN(C)c1ncnc2c1ccn2C1OC(CO)C(O)C1O (stereo not drawn),89.5%,83.7%,0.899% (active),39.5%,33.3%,33.7,-0.957% (active),25.9%,1.88% (active),,57.3%,62.3%,36.3%,-7.76% (active),37%,22.7%,84.1%,17.5%
COc1ccc2c(c1)[nH]c(=O)c1c3cc(C)c(C)cc3cn21,31.9%,-32.2% (active),-27.5% (active),28.8%,42.4%,43.3,-21.7% (active),,8.27% (active),-24.4% (active),0.0621% (active),-60.8% (active),-52.8% (active),3.58% (active),-35.9% (active),15.7%,-87.7% (active),
COc1ccc(-c2nc(/C=N/Nc3cc(C)nc4ccc(Cl)cc34)c(C)o2)cc1,-5.37% (active),-50.8% (active),-82% (active),-93.3% (active),-95.3% (active),,-78.8% (active),-96.9% (active),-74.7% (active),-38% (active),-34.9% (active),-97.1% (active),-88.6% (active),-80.2% (active),-86% (active),-48.3% (active),-87% (active),-29.3% (active)
CCN1CCN(CC(=O)N2c3cccc4cccc(c34)N(C(=O)CN3CCN(CC)CC3)C2c2cn(-c3ccccc3)nc2-c2cccc([N+](=O)[O-])c2)CC1,-48% (active),-39.3% (active),-9.32% (active),1.54% (active),-76.4% (active),,-29.1% (active),-70.8% (active),47.3%,-70.7% (active),80.7%,-75.7% (active),-43.6% (active),-29% (active),-54.9% (active),-49.1% (active),23.4%,69.6%
CCCN=C1NC(=O)/C(=C/c2nc(-c3ccc(OC)cc3)n3ccccc23)S1,62.5%,74%,86.7%,104%,87.5%,98.1,94%,,83.6%,87.3%,90.5%,109%,72.9%,77.5%,26.3%,97%,48.8%,-8.63% (active)
COc1ccc(CN2CCc3c(Sc4ccccc4)nc(N)nc3C2=O)c(OC)c1,43.3%,-6.07% (active),44.8%,82.3%,44.3%,82.2,,57.1%,49.7%,33.9%,23.4%,60.6%,81.2%,43.7%,42.7%,86.2%,84.9%,74.3%
Cc1ccc2nc(-c3cc4c([nH]c5ccccc54)c(-c4ccc(F)c(F)c4)n3)[nH]c2c1,-18.8% (active),47.4%,78.3%,113%,69%,109,,96.7%,83%,77.8%,83.7%,91.3%,101%,51.8%,15.2%,88.6%,72.4%,108%
Cn1ncc2c(Sc3ccc(Cl)cc3)ncnc21,53.6%,48.5%,101%,109%,95.7%,94.2,87.4%,,103%,76.1%,62.1%,92.3%,100%,87.4%,103%,85.7%,95.6%,
